Compounds with a hit are over-represented: about 15% of the library has one in this group of screens.
VP16 counter – VP16 counterscreen qHTS for inhibitors of ROR gamma transcriptional activity | AID 2546, 2010 | Potency, µM (titrated, usually from 53.6 µM), without a hit: top-dose activity, negative = inhibition, most hits filed as inhibitors | Drosophila S2 Gal4-VP16 UAS-luciferase, luminescence, 20 h | actives 3.5% (n = 310,000);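 further: Gal4-VP16 expression switched on by copper sulfate through the metallothionein promoter; nearly all actives have a fitted effect of over 50% in size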
12-LOX inh – Primary qHTS assay for inhibitors of human arachidonate 12S-lipoxygenase (ALOX12): Round 2 | actives 1.1% (n = 580,000) | AID 1671190, 2021 | Polyunsaturated fatty acid lipoxygenase ALOX12 (Homo sapiens), P18054 | Potency, µM (titrated, usually from 108 µM), for inactives: top-dose activity change, negative = inhibition, most hits filed as inhibitors | purified 12hLO, xylenol orange hydroperoxide absorbance
Target sequence (P18054 whole entry, looked up): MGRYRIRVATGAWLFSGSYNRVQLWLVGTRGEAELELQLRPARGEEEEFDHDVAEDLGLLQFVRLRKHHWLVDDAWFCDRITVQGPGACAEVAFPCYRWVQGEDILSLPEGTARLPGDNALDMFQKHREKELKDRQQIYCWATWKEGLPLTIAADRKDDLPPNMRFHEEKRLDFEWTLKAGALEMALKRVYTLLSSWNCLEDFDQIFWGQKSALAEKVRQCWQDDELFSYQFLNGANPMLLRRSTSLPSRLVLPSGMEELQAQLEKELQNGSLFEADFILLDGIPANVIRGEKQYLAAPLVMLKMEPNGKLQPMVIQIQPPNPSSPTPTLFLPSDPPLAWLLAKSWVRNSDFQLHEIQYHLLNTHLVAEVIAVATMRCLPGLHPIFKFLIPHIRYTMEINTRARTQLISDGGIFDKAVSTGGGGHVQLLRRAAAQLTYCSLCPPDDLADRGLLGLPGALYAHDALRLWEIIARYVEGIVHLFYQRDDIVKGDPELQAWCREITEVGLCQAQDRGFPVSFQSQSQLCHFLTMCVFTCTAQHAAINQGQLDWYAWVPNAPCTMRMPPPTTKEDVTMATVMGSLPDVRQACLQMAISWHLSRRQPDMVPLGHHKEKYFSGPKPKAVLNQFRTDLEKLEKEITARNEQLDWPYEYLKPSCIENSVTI
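Purified human 12hLO at 150 nM in 25 mM Hepes, 0.01% Triton X-100, pH 7.0, preincubated 15 min at room temperature with compound. Reaction started with 40 uM arachidonic acid, 30 min at room temperature. Hydroperoxide measured by Fe-xylenol orange, 573/405 nm absorbance ratio.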
DT40 TDP1 CPT – qHTS for Inhibitors of human tyrosyl-DNA phosphodiesterase 1 (TDP1): qHTS in cells in presence of CPT. chicken DT40 Tdp1-/-;hTDP1 cells + 20 nM CPT, ATP luminescence, 48 h. Potency, µM (series often up to 46.2 µM), for the others: at the highest dose activity change, negative = growth inhibition, most hits filed as inhibitors. actives 12% (n = 420,000); further: nearly all actives have a fitted effect of over 55% in size
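Chicken DT40 Tdp1-/- cells stably complemented with human TDP1 were seeded at 400 cells/well in medium containing 20 nM camptothecin, exposed to pin-transferred compounds, and grown at 37 °C for at least 48 hr. Viability was read as ATP luminescence.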
DT40 TDP1 no CPT – qHTS for Inhibitors of human tyrosyl-DNA phosphodiesterase 1 (TDP1): qHTS in cells in absence of CPT | DT40 Tdp1-/- hTDP1 cells, no CPT, ATP luminescence, 48 h | actives 15% (n = 420,000) | Potency, µM (top dose mostly 46.2 µM), for the others: at the highest dose activity change, negative = growth inhibition, hits mostly inhibitors; further: nearly all actives have a fitted effect of over 55% in size
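Chicken DT40 Tdp1-/- cells complemented with human TDP1, screened without camptothecin (DMSO vehicle only), 400 cells/well. Compounds pin-transferred, cells incubated at 37 °C for at least 48 hr. Growth read as ATP-dependent luminescence (CellTiter-Glo, 30 min at RT).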
RORg inh – qHTS for inhibitors of ROR gamma transcriptional activity. actives 5.4% (n = 310,000). AID 2551, 2010. Nuclear receptor ROR-gamma (Mus musculus), P51450. Drosophila S2 Gal4-RORgamma UAS-luciferase reporter, 20 h. Potency, µM (doses to about 53.6 µM), without a hit: at the top dose activity change, negative = inhibition, actives largely listed as inhibitors; further: nearly all actives have a fitted effect of over 60% in size
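Using a luciferase readout, inhibitors were identified by reduced reporter activity in Drosophila cells coexpressing a copper-inducible Gal4–ROR gamma fusion and UAS-driven Photinus luciferase, incubated 20 hr after 700 uM copper sulfate.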
ELG1 DNA repair – qHTS screen for small molecules that inhibit ELG1-dependent DNA repair in human embryonic kidney (HEK293T) cells expressing luciferase-tagged ELG1 | HEK293T ELG1-luciferase reporter, luminescence, 16 h; DNA damage induced by 5-fluorouridine | Potency, µM (highest dose often 46.1 µM), for the others: at the top dose activity change, negative = inhibition, actives largely listed as inhibitors | actives 2.3% (n = 330,000) | AID 504467, 2011; further: nearly all actives have a fitted effect of over 55% in size
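Quantitative HTS, concentration-response format. 2,000 cells/well co-treated with 5-fluorouridine and compound, 16 hr in 5% CO2 at 37 °C; ONE-Glo luminescence read after 30 min.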
Starred values were filed as active, the others as inactive; [ ] = another dose, or the depositor's remark. The call rests on the fitted dose curve; in most records, active means well fitted curve in the direction sought with a large enough effect; inconclusive means small, poorly fitted or top-dose-only effect, or another doubt; inactive means no such curve, though single readings can be large; an effect the other way counts as inactive or inconclusive. On the % scale 0 is the no-effect control and ±100 the full control effect; potency means the concentration at half of the fitted maximal effect.

Screening Cc1cccc(C(=O)Nc2cccc3c2CCCC3)c1 returned VP16 counter -11.6%, 12-LOX inh 7.9%, DT40 TDP1 CPT 18.4µM*, DT40 TDP1 no CPT 9.2µM*, RORg inh 2.8% and ELG1 DNA repair -1.7%.
Screening CCN1CCc2c(sc(-n3cccc3)c2C(CCC(C)C)NC(=O)NCCC(=O)OC)C1 (configuration not stated) returned 12-LOX inh -5.3%, DT40 TDP1 CPT inconclusive and DT40 TDP1 no CPT 25.9µM*.
`CC(C(=O)N/N=C/c1ccc(N(C)C)c(Br)c1)N(c1ccccc1)S(C)(=O)=O` (configuration not stated) gave VP16 counter -3.5%, 12-LOX inh 85.7%, DT40 TDP1 CPT inconclusive, DT40 TDP1 no CPT 9.2µM*, RORg inh 21.5% and ELG1 DNA repair 1.5%.
COc1ccc(-c2ccc3c(c2)S(=O)(=O)c2cccc(C(=O)NC4CC4)c2C3=O)cc1OC was read as 12-LOX inh -3.1%, DT40 TDP1 CPT inconclusive, DT40 TDP1 no CPT -27.2% and ELG1 DNA repair 23.9%.
Cc1cc(C(=O)N/N=C/c2ccc3c(c2)OCO3)c(C)n1-c1ccc(F)cc1 was read as VP16 counter 2.3%, 12-LOX inh 0.6%, DT40 TDP1 CPT inconclusive, DT40 TDP1 no CPT 13µM*, RORg inh 11.8% and ELG1 DNA repair -10.8%.
CCC(CC)C(C(=O)NCc1ccccc1)N1CCN(c2cccc(C)c2C)CC1 (configuration not stated) was read as 12-LOX inh -14.6%, DT40 TDP1 CPT 6.51µM* and DT40 TDP1 no CPT 5.8µM*.
O=C(/C(=C/c1cccnc1)n1ccnc1)c1ccc(Cl)cc1Cl was read as VP16 counter -13.6%, 12-LOX inh 93.9%, DT40 TDP1 CPT 16.4µM*, DT40 TDP1 no CPT 14.6µM*, RORg inh 11.7% and ELG1 DNA repair 0.0%.
Clc1ccccc1-c1nnc(SCc2nc(-c3ccccc3)no2)n1-c1ccccc1 was read as 12-LOX inh inconclusive, DT40 TDP1 CPT 18.4µM* and DT40 TDP1 no CPT 7.31µM*.
Screening Cc1nc2ccc(C(=O)OC(C)C(=O)NC(=O)NC3CCCC3)cc2nc1C (configuration not stated) returned 12-LOX inh -6.0%.
For C/C(=N\NC(=O)c1ccc([N+](=O)[O-])cc1)c1c(O)cc(C)oc1=O the results were VP16 counter inconclusive, 12-LOX inh -4.3%, DT40 TDP1 CPT inconclusive, DT40 TDP1 no CPT inconclusive, RORg inh 0.631µM* and ELG1 DNA repair 0.9%.
`CCNc1nc(Nc2ccc(C)c(Cl)c2)c2cnn(C)c2n1` gave VP16 counter -8.3%, 12-LOX inh -7.1%, DT40 TDP1 CPT 18.4µM*, DT40 TDP1 no CPT 1.64µM*, RORg inh -13.7% and ELG1 DNA repair 9.2µM*.
For CCCCCn1c(Sc2nc3ccccc3s2)nc2c1c(=O)[nH]c(=O)n2C the results were VP16 counter 2.9%, 12-LOX inh -0.1%[57.4 µM], DT40 TDP1 CPT 16.4µM*, DT40 TDP1 no CPT inconclusive, RORg inh 23.6% and ELG1 DNA repair 20.6µM*.
`COc1ccc(Nc2nnc(SCC(=O)NC(=O)Nc3ccc4c(c3)OCCO4)s2)cc1` gave VP16 counter 2.8%, 12-LOX inh -15.9%, DT40 TDP1 CPT inconclusive, DT40 TDP1 no CPT 16.4µM*, RORg inh 3.4% and ELG1 DNA repair 0.0%.
C=CCS/C(N)=N\N=C\c1cc(Br)cc([N+](=O)[O-])c1O was read as VP16 counter 3.16µM*, 12-LOX inh -14.6%, DT40 TDP1 CPT inconclusive, DT40 TDP1 no CPT 7.31µM*, RORg inh 0.316µM* and ELG1 DNA repair -22.3%.
`CCn1c(=O)c(C(C)=O)nc2ccccc21` gave VP16 counter 4.0%, 12-LOX inh 0.0%, DT40 TDP1 CPT -9.3%, DT40 TDP1 no CPT -9.6%, RORg inh -1.4% and ELG1 DNA repair 9.6%.
`COc1ccc(CNC(=O)c2[nH]c(C)c(C(C)=O)c2C)cc1` gave VP16 counter -8.4%, 12-LOX inh inconclusive, DT40 TDP1 CPT 9.2µM*, DT40 TDP1 no CPT inconclusive, RORg inh 14.4% and ELG1 DNA repair -16.2%.
O=C(COC(=O)c1cccc([N+](=O)[O-])c1)NC1CCCC1 was read as VP16 counter -9.1%, 12-LOX inh -0.6%, DT40 TDP1 CPT -3.2%, DT40 TDP1 no CPT 9.1%, RORg inh 0.3% and ELG1 DNA repair -3.0%.
`Cc1ccc(NC(=O)N2CCN(Cc3ccc(Cl)s3)CC2)cc1` gave 12-LOX inh 5.9%.
O=C(CSc1nc2ccccc2s1)Nc1nc2ccccc2s1 was read as 12-LOX inh -9.6%.
For Cc1ccc(-c2c(C(=O)N/N=C/c3c[nH]c4ccccc34)nnn2-c2nonc2N)cc1 the results were VP16 counter inconclusive, 12-LOX inh 7.8%, DT40 TDP1 CPT inconclusive, DT40 TDP1 no CPT 16.4µM*, RORg inh inconclusive and ELG1 DNA repair inconclusive.
`C=CCNC(=O)/C(C#N)=C\c1cc(Cl)c(O)c(OCC)c1` gave VP16 counter -1.1%, 12-LOX inh 3.5%, DT40 TDP1 CPT -1.3%, DT40 TDP1 no CPT -2.4%, RORg inh 2.8% and ELG1 DNA repair 10.2%.
Screening Cc1cc(/C=C(\C#N)C(=O)NCC2CCCO2)c(C)n1-c1ccc(Cl)cc1 (configuration not stated) returned VP16 counter -5.1%, 12-LOX inh -0.1%, DT40 TDP1 CPT 10.3µM*, DT40 TDP1 no CPT inconclusive, RORg inh inconclusive and ELG1 DNA repair inconclusive.
For Cc1ccc(-n2c(O)c(C=Nc3ccc4c(c3)OCO4)c3ccccc3c2=O)cc1C the results were VP16 counter -3.4%, 12-LOX inh 13.2%, DT40 TDP1 CPT 7.31µM*, DT40 TDP1 no CPT inconclusive, RORg inh -11.5% and ELG1 DNA repair inconclusive.
For CCc1nnc(NC2=NCCC2)s1 the results were VP16 counter 17.8µM*, 12-LOX inh inconclusive, DT40 TDP1 CPT 15.9%, DT40 TDP1 no CPT -0.3%, RORg inh -23.5% and ELG1 DNA repair 14.0%.

Source: PubChem (National Center for Advancing Translational Sciences (NCATS))
